Assay results reported in paper PMC4336329 (PLoS ONE, 2015).
Among all 310,000 compounds or so, about 14,000 (4.5%) showed an effect of 50% or more. The effect is printed as a negative number. For the sample, strong results were picked, then their nearest neighbours and some compounds at random. *1 amine or outer side, *2 acyl side, *3 side chain or, on linkers, in order; H or OH if unused. Where a SMILES comes first, the peptide text is derived from it. Bridges are numbered along the chain shown (N, C = ends). [ ]: non-standard residue; d: D form. ξ: configuration not given here. hSer(Ph(2-I,4-NO2,6-CO)) = O=C([C@H](CCOc1c(I)cc([N+](=O)[O-])cc1C(=O)[*:3])N[*:1])[*:2]; ξD = NC(CC(=O)O)C(=O)O
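Further: peak tail current of the secondary pulse compared with the same well before compound.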

The molecules below were run against human ether-à-go-go-related gene (hERG) potassium channel (human, UniProt Q12809) (assay: primary screen, population patch clamp on CHO cells stably expressing hERG; higher = less effect of the substance).
human ether-à-go-go-related gene (hERG) potassium channel, sequence (Q12809 whole entry, looked up): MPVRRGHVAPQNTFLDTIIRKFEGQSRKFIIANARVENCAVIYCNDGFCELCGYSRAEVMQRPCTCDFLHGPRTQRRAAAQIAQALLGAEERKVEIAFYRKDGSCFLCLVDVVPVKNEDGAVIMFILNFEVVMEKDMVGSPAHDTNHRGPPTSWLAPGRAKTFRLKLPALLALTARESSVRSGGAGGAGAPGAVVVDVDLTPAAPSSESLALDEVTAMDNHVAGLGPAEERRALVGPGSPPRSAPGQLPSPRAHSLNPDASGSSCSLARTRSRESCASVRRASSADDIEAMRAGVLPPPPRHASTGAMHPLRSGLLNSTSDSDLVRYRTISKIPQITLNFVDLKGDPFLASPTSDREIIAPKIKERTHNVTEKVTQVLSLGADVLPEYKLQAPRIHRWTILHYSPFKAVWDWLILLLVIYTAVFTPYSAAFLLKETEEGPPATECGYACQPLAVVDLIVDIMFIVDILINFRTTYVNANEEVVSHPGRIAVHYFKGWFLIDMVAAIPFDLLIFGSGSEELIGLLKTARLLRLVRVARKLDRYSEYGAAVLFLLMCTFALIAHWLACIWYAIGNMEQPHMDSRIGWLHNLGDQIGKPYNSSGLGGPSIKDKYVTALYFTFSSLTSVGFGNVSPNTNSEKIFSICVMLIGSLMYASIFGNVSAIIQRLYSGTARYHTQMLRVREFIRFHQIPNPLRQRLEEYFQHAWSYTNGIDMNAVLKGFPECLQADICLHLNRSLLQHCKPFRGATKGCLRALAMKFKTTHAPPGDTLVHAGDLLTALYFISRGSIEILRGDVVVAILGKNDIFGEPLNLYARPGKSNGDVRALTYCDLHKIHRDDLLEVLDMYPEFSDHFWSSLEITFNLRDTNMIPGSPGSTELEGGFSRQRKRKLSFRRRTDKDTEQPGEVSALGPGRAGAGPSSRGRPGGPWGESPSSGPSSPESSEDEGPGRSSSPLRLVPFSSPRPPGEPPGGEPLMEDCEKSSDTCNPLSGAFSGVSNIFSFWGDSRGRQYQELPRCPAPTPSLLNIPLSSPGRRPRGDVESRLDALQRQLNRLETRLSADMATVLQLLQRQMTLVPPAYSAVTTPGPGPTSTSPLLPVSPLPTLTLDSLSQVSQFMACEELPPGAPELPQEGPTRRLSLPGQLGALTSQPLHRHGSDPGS
For `COc1ccc(OC)c(S(=O)(=O)N2CCN(CC(O)COc3ccccc3)CC2)c1` (stereo not shown), the “hERG current change (%, negative = inhibition) at 10uM” value was -34.7%.
`CC1(C)CC(=O)c2c(nc3ccccc3c2N)C1` was tested, and the “hERG current change (%, negative = inhibition) at 10uM” value was -28.8%.
`O=C(Cc1ccc(F)cc1)Nc1nnc(SCC(=O)NC2CCCC2)s1` was tested, and the “hERG current change (%, negative = inhibition) at 10uM” value was 1.56%.
`CCOC(=O)C1CCN(C(=O)c2ccc(N3CCOCC3)c([N+](=O)[O-])c2)CC1` was tested, and the “hERG current change (%, negative = inhibition) at 10uM” value was -41.8%.
For `c1ccc2c(c1)Oc1ccccc1S2`, the “hERG current change (%, negative = inhibition) at 10uM” value was 14.7%.
`Cc1ccc(NC(=O)CN(C)C(=O)C(Sc2ccccc2)c2ccccc2)cc1` (stereo not shown) was tested, and the “hERG current change (%, negative = inhibition) at 10uM” value was 2.05%.
In the case of `C=CCSc1nc2ccsc2c(=O)n1-c1cccnc1`, the “hERG current change (%, negative = inhibition) at 10uM” value is reported as -8.97%.
For `CCNC(=O)N1CCN(C(=O)NCC)CC1`, the “hERG current change (%, negative = inhibition) at 10uM” value was 15.7%.
With `O=C(Nc1ccc2nc(-c3ccc4nc[nH]c4c3)[nH]c2c1)c1cccs1` the “hERG current change (%, negative = inhibition) at 10uM” value was 17.1%.
In the case of `Cc1cc(C)c2cc(CN(Cc3cccnc3)C(=O)c3ccc(F)cc3)c(Cl)nc2c1`, the “hERG current change (%, negative = inhibition) at 10uM” value is reported as -64.7%.
With `CCN(CC)c1nc2c(c(=O)[nH]c(=O)n2C)n1CCCc1ccccc1` the “hERG current change (%, negative = inhibition) at 10uM” value was -45.3%.
In the case of `Cc1ccc(Cn2nnnc2CN2CCC(c3nc4ccc(Cl)cc4[nH]3)CC2)cc1`, the “hERG current change (%, negative = inhibition) at 10uM” value is reported as 5.01%.
In the case of `CC(C)c1ccc(/C=C2\SC(=S)N(CCC(=O)N3CCCCC3CCO)C2=O)cc1` (stereo not shown), the “hERG current change (%, negative = inhibition) at 10uM” value is reported as 20.3%.
`O=C1CCCC2=C1C(c1ccncc1)Nc1ccccc1N2` (stereo not shown) was tested, and the “hERG current change (%, negative = inhibition) at 10uM” value was 10.2%.
With `CCC(=O)Nc1ccc2c(c1)nc(CCN1CCC(C)CC1)n2C` the “hERG current change (%, negative = inhibition) at 10uM” value was 1.48%.
In the case of `Cc1ccc(S(=O)(=O)N2CCN(c3nccnc3C#N)CC2)cc1`, the “hERG current change (%, negative = inhibition) at 10uM” value is reported as -54.8%.
For `CCn1c(COc2ccc(C)cc2)nnc1SCc1ccc(C#N)cc1`, the “hERG current change (%, negative = inhibition) at 10uM” value was -59.6%.
`CN1CCC(OC(=O)c2ccc(Br)cc2)CC1.Cl` was tested, and the “hERG current change (%, negative = inhibition) at 10uM” value was -41.9%.
For `Cc1ccc(NC(=O)CCNC(=O)c2ccc(Cl)cc2)cc1F`, the “hERG current change (%, negative = inhibition) at 10uM” value was 9.19%.
In the case of `COc1ccc(CNC(=O)C2(CC3CC(c4ccccc4)=NO3)CCN(C(=O)c3cccc(O)c3)CC2)cc1` (stereo not shown), the “hERG current change (%, negative = inhibition) at 10uM” value is reported as -68.2%.
With `Cc1nc(C(=O)N2CCCC(N3CCN(c4ccccc4C)CC3)C2)cs1` (stereo not shown) the “hERG current change (%, negative = inhibition) at 10uM” value was -39.5%.
In the case of `CN(C)CCCN(C(=O)CCc1ccccc1)c1nc2ccc(F)cc2s1.Cl`, the “hERG current change (%, negative = inhibition) at 10uM” value is reported as -70.1%.
With `Cc1ccc(-c2csc(NC(=O)c3ccco3)n2)cc1C` the “hERG current change (%, negative = inhibition) at 10uM” value was -15.6%.
With `CCCCC(=O)N/N=C/c1c(O)n(CCc2ccccc2)c(=O)[nH]c1=O` the “hERG current change (%, negative = inhibition) at 10uM” value was 18.3%.
For `COC(=O)c1ccc(CN2CCCC(CNC(=O)Cc3ccc(OC)cc3)C2)cc1` (stereo not shown), the “hERG current change (%, negative = inhibition) at 10uM” value was -14.7%.
With `Nc1ccc(N=Nc2ccccc2)c2ccccc12` the “hERG current change (%, negative = inhibition) at 10uM” value was 22.4%.
`Cc1cc(C)c(C)c(OCCOCCN2CCN(C)CC2)c1` was tested, and the “hERG current change (%, negative = inhibition) at 10uM” value was -1.93%.
With `COc1ccccc1CCC(=O)Nc1nc2ccccc2[nH]1` the “hERG current change (%, negative = inhibition) at 10uM” value was 15.7%.
In the case of `CCN(CC)Cc1c(O)ccc2c(=O)c(-c3ccc(Cl)cc3)coc12`, the “hERG current change (%, negative = inhibition) at 10uM” value is reported as -58.4%.
In the case of `Cc1nn(Cc2ccccc2)c(C)c1C(=O)OCC(=O)c1cc(C)n(CC(F)(F)F)c1C`, the “hERG current change (%, negative = inhibition) at 10uM” value is reported as -2.57%.
For `Br.Cc1ccc(N2Cc3ccccc3C2=N)cc1[N+](=O)[O-]`, the “hERG current change (%, negative = inhibition) at 10uM” value was -4.21%.
For `CCOC(=O)C1CCN(C(=O)C2CCN(S(=O)(=O)c3cc(Cl)ccc3Cl)CC2)CC1`, the “hERG current change (%, negative = inhibition) at 10uM” value was -30.1%.
In the case of `CNC(=S)NC1CC2CCCC(C1)N2Cc1ccc(C)cc1` (stereo not shown), the “hERG current change (%, negative = inhibition) at 10uM” value is reported as -38.9%.
`Cc1cc(OCCOCCNC(C)C)cc(C)c1Cl.O=C(O)C(=O)O` was tested, and the “hERG current change (%, negative = inhibition) at 10uM” value was -47.3%.
With `N#C/C(=N\Nc1ccc(Cl)cc1)C(=N)N1CCCCC1` the “hERG current change (%, negative = inhibition) at 10uM” value was -31.1%.
For `CC(C)Cc1nnc(NC(=O)CN2C(=O)NC3(CC(C)CC(C)(C)C3)C2=O)s1` (stereo not shown), the “hERG current change (%, negative = inhibition) at 10uM” value was -20.5%.
In the case of `Cc1c(C(=O)N2CCC(Cc3ccccc3)CC2)sc2ncnc(N3CCC(C)CC3)c12`, the “hERG current change (%, negative = inhibition) at 10uM” value is reported as 8.19%.
In the case of `CN1CCN(c2ccc(S(=O)(=O)N3CCCCC3)cc2NC(=O)COc2cccc(Cl)c2)CC1`, the “hERG current change (%, negative = inhibition) at 10uM” value is reported as -49.1%.
`C[C@@H]1NC(=O)[C@H](CC(N)=O)NC(=O)c2cc([N+](=O)[O-])cc(I)c2OCC[C@@H](C(=O)NC(CC(=O)O)C(N)=O)NC1=O` (stereo partly shown) (NA[hSer(Ph(2-I,4-NO2,6-CO))][ξD]-NH2; lactam N-3) was tested, and the “hERG current change (%, negative = inhibition) at 10uM” value was 6.03%.
`COc1ccc2cc(C(=O)C3CCCN(C4CCOCC4)C3)ccc2c1` (stereo not shown) was tested, and the “hERG current change (%, negative = inhibition) at 10uM” value was -63.5%.
For `CCCCNC(=O)N1CCN(c2ncccn2)CC1`, the “hERG current change (%, negative = inhibition) at 10uM” value was 3.43%.
For `Cc1cc(NC(=O)CN2CCCC(C)C2)no1.O=C(O)C(=O)O` (stereo not shown), the “hERG current change (%, negative = inhibition) at 10uM” value was 10.7%.
`O=C1CCCN1CCCNS(=O)(=O)c1ccc(F)cc1F` was tested, and the “hERG current change (%, negative = inhibition) at 10uM” value was 8.77%.
